Assay results: PubChem BioAssay (EPA / NIEHS)
Activity calls are given as the source filed them. How the source made its calls: active means hit-call score of the fitted dose curve at least 0.9, where 1 is the maximum; inactive means score below 0.9.

Legend:
Settings in all cases: primary human HUVEC with PBMC; actives raise or lower the signal
[1] = read-out: Interleukin-1 alpha (IL1a), IL1A (gene 3552); test: BSK_LPS_IL1a: BioMAP Diversity Plus: LPS Assay for Interleukin-1 alpha (IL1a) Biomarker Activity (AID 2283080)
Procedure, shortened: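 Human umbilical vein endothelial cells co-cultured with PBMC and stimulated with LPS; IL-1a measured by ELISA 24 h after dosing. Bidirectional fitting against DMSO; cytotoxicity checked by SRB staining in parallel cultures.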

[2] = read-out: Monocyte Chemoattractant Protein-1 (MCP1), CCL2 (gene 6347); test: BSK_LPS_MCP1: BioMAP Diversity Plus: LPS Assay for Monocyte Chemoattractant Protein-1 (MCP1) Biomarker Activity (AID 2283081);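 on AC50: secreted MCP-1 protein quantified by ELISA in culture supernatant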
Procedure, shortened: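 Human umbilical vein endothelial cells co-cultured with PBMC, LPS-stimulated; secreted MCP-1 measured by ELISA 24 h after compound addition. Bidirectional curve fitting against DMSO baseline; SRB total-protein staining in parallel cultures for cytotoxicity.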

[3] = BSK_LPS_PGE2: BioMAP Diversity Plus: LPS Assay for Prostaglandin E2 (PGE2) Biomarker Activity (AID 2283082);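 on AC50: secreted prostaglandin E2 measured by ELISA in LPS-stimulated co-culture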
Procedure, shortened: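 LPS-activated HUVEC/PBMC co-culture; cmpd dosed, 24 h; PGE2 by ELISA; bidirectional fit vs DMSO; SRB (0.1%, TCA-fixed, 560 nm) in parallel plates for overt cytotox.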

[4] = read-out: Macrophage colony-stimulating factor (MCSF), CSF1 (gene 1435); test: BSK_LPS_MCSF: BioMAP Diversity Plus: LPS Assay for Macrophage colony-stimulating factor (MCSF) Biomarker Activity (AID 2283083)
Procedure, shortened: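 HUVEC–PBMC co-culture, M-CSF measured by ELISA 24 h after chemical dosing. Fitted in both directions relative to DMSO as negative control; overt cytotoxicity assessed by SRB total-protein staining in parallel cultures.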

[5] = read-out: Tissue Factor, F3 (gene 2152); test: BSK_LPS_TissueFactor: BioMAP Diversity Plus: LPS Assay for Tissue Factor Biomarker Activity (AID 2283084)
Procedure, shortened: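 Human umbilical vein endothelial cells co-cultured with PBMC were dosed with compound. Cell-surface CD142 was measured by ELISA 24 h later. Activity was fitted bidirectionally against DMSO, with SRB total-protein staining in parallel cultures for cytotoxicity.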

[6] = read-out: Tumor necrosis factor (Homo sapiens) (UniProt P01375); test: BSK_LPS_TNFa: BioMAP Diversity Plus: LPS Assay for Tumour Necrosis Factor alpha (TNFa) Biomarker Activity (AID 2283085);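 on AC50: TNFa protein level quantified by ELISA in the co-culture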
Procedure, shortened: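 Read-out is ELISA of TNFa in primary human endothelial cell–PBMC co-cultures at 24 h after compound. Activity in either direction was fitted against DMSO.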

[7] = read-out: Vascular cell adhesion molecule 1 (VCAM1), VCAM1 (gene 7412); test: BSK_LPS_VCAM1: BioMAP Diversity Plus: LPS Assay for Vascular cell adhesion molecule 1 (VCAM1) Biomarker Activity (AID 2283086)
Procedure, shortened: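 HUVEC + PBMC co-culture, LPS system; compound 24 h; VCAM-1 by ELISA; bidirectional fit vs DMSO control; parallel SRB (0.1%, TCA-fixed, 560 nm) for cytotoxicity.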

CD38, CD38 (gene 952) = test: BSK_SAg_CD38: BioMAP Diversity Plus: SAg Assay for CD38 Biomarker Activity (AID 2283087)
Procedure, shortened: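 Human HUVEC plus PBMC co-culture stimulated with superantigen; CD38 measured by ELISA 24 h after chemical dosing. Fluorescence read-out, bidirectional fit against DMSO; cytotoxicity tracked in parallel by SRB and Alamar Blue.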

CD40, CD40 (gene 958) = test: BSK_SAg_CD40: BioMAP Diversity Plus: SAg Assay for CD40 Biomarker Activity (AID 2283088)
Procedure, shortened: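 HUVEC plus PBMC co-culture, superantigen-activated, with CD40 read by ELISA 24 h after dosing. Curves fitted in both directions against DMSO. Overt cytotoxicity checked by parallel SRB total-protein staining.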

CD69, CD69 (gene 969) = test: BSK_SAg_CD69: BioMAP Diversity Plus: SAg Assay for CD69 Biomarker Activity (AID 2283089);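 on AC50: cell surface CD69 protein quantified by ELISA with fluorescence detection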
Procedure, shortened: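 Primary human vascular co-culture (umbilical vein endothelium with peripheral blood mononuclear cells) exposed to test chemical for 24 h. CD69 levels quantified by fluorescence ELISA; DMSO served as negative control for bidirectional fitting.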

Sequence of Tumor necrosis factor (Homo sapiens) (P01375 whole entry, looked up): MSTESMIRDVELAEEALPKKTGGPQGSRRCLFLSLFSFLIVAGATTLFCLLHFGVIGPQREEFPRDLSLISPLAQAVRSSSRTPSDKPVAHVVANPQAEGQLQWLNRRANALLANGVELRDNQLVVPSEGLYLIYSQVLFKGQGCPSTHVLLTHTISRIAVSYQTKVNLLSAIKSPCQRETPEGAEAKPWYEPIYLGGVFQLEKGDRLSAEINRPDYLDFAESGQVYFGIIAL

What does the source list for CCCCCCOC(=O)CCCCC(=O)OCCCCCC?
outcome [1]: inactive; outcome [2]: inactive; outcome [3]: inactive; outcome [4]: inactive; outcome [5]: inactive; outcome [6]: inactive; outcome [7]: inactive; outcome (CD38, CD38 (gene 952)): inactive; outcome (CD40, CD40 (gene 958)): inactive; outcome (CD69, CD69 (gene 969)): inactive

Which results are given for O=C(O)C(F)(F)C(F)(F)C(F)(F)C(F)(F)C(=O)O?
outcome [1]: inactive; outcome [2]: inactive; outcome [3]: inactive; outcome [4]: inactive; outcome [5]: inactive; outcome [6]: inactive; outcome [7]: inactive; outcome (CD38, CD38 (gene 952)): inactive; outcome (CD40, CD40 (gene 958)): inactive; outcome (CD69, CD69 (gene 969)): inactive

For Cc1ccc([N+](=O)[O-])cc1N, which outcome [1] is on record?
Its outcome is “inactive”.

And the outcome [2]?
The outcome was “inactive”.

And the outcome [3]?
Its outcome is “inactive”.

And the outcome [4]?
The outcome was “inactive”.

And the outcome [5]?
The outcome was “inactive”.

What about the outcome [6] of the same compound?
The outcome was “inactive”.

What about the outcome [7] of the same compound?
Its outcome is “inactive”.

What about the outcome (CD38, CD38 (gene 952)) of the same compound?
Its outcome is “inactive”.

What about the outcome (CD40, CD40 (gene 958)) of the same compound?
The outcome was “inactive”.

And the outcome (CD69, CD69 (gene 969))?
Its outcome is “inactive”.

What does the source list for CC(CCC(=O)O)(c1ccc(O)cc1)c1ccc(O)cc1?
outcome [1]: inactive; outcome [2]: inactive; outcome [3]: inactive; outcome [4]: inactive; outcome [5]: inactive; outcome [6]: inactive; outcome [7]: inactive; outcome (CD38, CD38 (gene 952)): inactive; outcome (CD40, CD40 (gene 958)): inactive; outcome (CD69, CD69 (gene 969)): inactive

With C=CC(=O)NCOCCCC as the compound, how does the outcome [1] read?
Its outcome is “inactive”.

What about the outcome [2] of the same compound?
Its outcome is “inactive”.

And the outcome [3]?
Its outcome is “inactive”.

And the outcome [4]?
Its outcome is “inactive”.

What about the outcome [5] of the same compound?
Its outcome is “inactive”.

What about the AC50 [6] of the same compound?
Its AC50 is 20 µM (active).

What about the outcome [7] of the same compound?
Its outcome is “inactive”.

What about the outcome (CD38, CD38 (gene 952)) of the same compound?
The outcome was “inactive”.

What about the outcome (CD40, CD40 (gene 958)) of the same compound?
The outcome was “inactive”.

What about the outcome (CD69, CD69 (gene 969)) of the same compound?
The outcome was “inactive”.

Which outcome [1] does the source give for CC(C)CCCCCOC(=O)CS here?
Its outcome is “inactive”.

What about the outcome [2] of the same compound?
The outcome was “inactive”.

And the outcome [3]?
The outcome was “inactive”.

What about the outcome [4] of the same compound?
Its outcome is “inactive”.

And the outcome [5]?
Its outcome is “inactive”.

What about the outcome [6] of the same compound?
The outcome was “inactive”.

And the outcome [7]?
Its outcome is “inactive”.

What about the outcome (CD38, CD38 (gene 952)) of the same compound?
Its outcome is “inactive”.

And the outcome (CD40, CD40 (gene 958))?
The outcome was “inactive”.

And the outcome (CD69, CD69 (gene 969))?
Its outcome is “inactive”.

Which outcome [1] does the source give for CCCCCCC=O here?
Its outcome is “inactive”.

And the outcome [2]?
The outcome was “inactive”.

What about the outcome [3] of the same compound?
Its outcome is “inactive”.

What about the outcome [4] of the same compound?
The outcome was “inactive”.

And the outcome [5]?
The outcome was “inactive”.

What about the outcome [6] of the same compound?
The outcome was “inactive”.

And the outcome [7]?
Its outcome is “inactive”.

What about the outcome (CD38, CD38 (gene 952)) of the same compound?
Its outcome is “inactive”.

And the outcome (CD40, CD40 (gene 958))?
Its outcome is “inactive”.

What about the outcome (CD69, CD69 (gene 969)) of the same compound?
Its outcome is “inactive”.

For O=C(Oc1ccccc1)c1ccccc1C(=O)Oc1ccccc1, which outcome [1] is on record?
The outcome was “inactive”.

What about the outcome [2] of the same compound?
Its outcome is “inactive”.

What about the outcome [3] of the same compound?
The outcome was “inactive”.

What about the outcome [4] of the same compound?
Its outcome is “inactive”.

And the outcome [5]?
Its outcome is “inactive”.

What about the outcome [6] of the same compound?
Its outcome is “inactive”.

What about the outcome [7] of the same compound?
The outcome was “inactive”.

What about the AC50 (CD38, CD38 (gene 952)) of the same compound?
Its AC50 is 29.7 µM (active).

And the AC50 (CD69, CD69 (gene 969))?
Its AC50 is 24.1 µM (active).

With CCc1cccc(C)c1N(C(=O)CS(=O)(=O)O)C(C)COC (centres undefined) as the compound, how does the outcome [1] read?
The outcome was “inactive”.

And the outcome [2]?
The outcome was “inactive”.

And the outcome [3]?
Its outcome is “inactive”.

What about the outcome [4] of the same compound?
Its outcome is “inactive”.

What about the outcome [5] of the same compound?
Its outcome is “inactive”.

What about the outcome [6] of the same compound?
Its outcome is “inactive”.

And the outcome [7]?
Its outcome is “inactive”.

What about the outcome (CD38, CD38 (gene 952)) of the same compound?
The outcome was “inactive”.

What about the outcome (CD40, CD40 (gene 958)) of the same compound?
The outcome was “inactive”.

And the outcome (CD69, CD69 (gene 969))?
The outcome was “inactive”.

For CCC1(C)C(=O)N(Cl)C(=O)N1Cl (centres undefined), which outcome [1] is on record?
Its outcome is “inactive”.

What about the outcome [2] of the same compound?
Its outcome is “inactive”.

And the outcome [3]?
The outcome was “inactive”.

And the outcome [4]?
The outcome was “inactive”.

What about the outcome [5] of the same compound?
Its outcome is “inactive”.

What about the outcome [6] of the same compound?
The outcome was “inactive”.

What about the outcome [7] of the same compound?
The outcome was “inactive”.

What about the outcome (CD38, CD38 (gene 952)) of the same compound?
Its outcome is “inactive”.

What about the outcome (CD40, CD40 (gene 958)) of the same compound?
Its outcome is “inactive”.

And the outcome (CD69, CD69 (gene 969))?
The outcome was “inactive”.

With O=C1CCCCCCCCCCC1 as the compound, how does the outcome [1] read?
Its outcome is “inactive”.

What about the outcome [2] of the same compound?
Its outcome is “inactive”.

What about the outcome [3] of the same compound?
The outcome was “inactive”.

What about the outcome [4] of the same compound?
The outcome was “inactive”.

What about the outcome [5] of the same compound?
Its outcome is “inactive”.

What about the outcome [6] of the same compound?
Its outcome is “inactive”.

What about the outcome [7] of the same compound?
The outcome was “inactive”.

And the outcome (CD38, CD38 (gene 952))?
Its outcome is “inactive”.

What about the outcome (CD40, CD40 (gene 958)) of the same compound?
Its outcome is “inactive”.

And the outcome (CD69, CD69 (gene 969))?
Its outcome is “inactive”.

With CCCCC1C(=O)N(c2ccccc2)N(c2ccccc2)C1=O as the compound, how does the outcome [1] read?
The outcome was “inactive”.

What about the outcome [2] of the same compound?
Its outcome is “inactive”.

What about the outcome [3] of the same compound?
Its outcome is “inactive”.

What about the outcome [4] of the same compound?
The outcome was “inactive”.

And the outcome [5]?
The outcome was “inactive”.

And the outcome [6]?
The outcome was “inactive”.

And the outcome [7]?
The outcome was “inactive”.

What about the outcome (CD38, CD38 (gene 952)) of the same compound?
The outcome was “inactive”.

And the outcome (CD40, CD40 (gene 958))?
Its outcome is “inactive”.

What about the outcome (CD69, CD69 (gene 969)) of the same compound?
Its outcome is “inactive”.

For Fc1ccc(Br)cc1, which outcome [1] is on record?
The outcome was “inactive”.

And the outcome [2]?
Its outcome is “inactive”.

And the outcome [3]?
The outcome was “inactive”.

What about the outcome [4] of the same compound?
Its outcome is “inactive”.

What about the outcome [5] of the same compound?
Its outcome is “inactive”.

What about the outcome [6] of the same compound?
Its outcome is “inactive”.

And the outcome [7]?
Its outcome is “inactive”.

And the outcome (CD38, CD38 (gene 952))?
Its outcome is “inactive”.

And the outcome (CD40, CD40 (gene 958))?
The outcome was “inactive”.

And the outcome (CD69, CD69 (gene 969))?
The outcome was “inactive”.

With CC(C)c1cccc(C(C)C)c1N as the compound, how does the outcome [1] read?
Its outcome is “inactive”.

What about the outcome [2] of the same compound?
The outcome was “inactive”.

And the outcome [3]?
Its outcome is “inactive”.

And the outcome [4]?
The outcome was “inactive”.

What about the outcome [5] of the same compound?
Its outcome is “inactive”.

And the outcome [6]?
Its outcome is “inactive”.

What about the outcome [7] of the same compound?
The outcome was “inactive”.

And the outcome (CD38, CD38 (gene 952))?
Its outcome is “inactive”.

What about the outcome (CD40, CD40 (gene 958)) of the same compound?
Its outcome is “inactive”.

What about the outcome (CD69, CD69 (gene 969)) of the same compound?
The outcome was “inactive”.

What does the source list for Oc1ccc(/C=C/c2cc(O)cc(O)c2)cc1?
outcome [1]: inactive; AC50 [2]: 20 µM (active); AC50 [3]: 2.5 µM (active); outcome [4]: inactive; outcome [5]: inactive; outcome [6]: inactive; outcome [7]: inactive; outcome (CD38, CD38 (gene 952)): inactive; outcome (CD40, CD40 (gene 958)): inactive; outcome (CD69, CD69 (gene 969)): inactive
